# Target: Fibroblast growth factor 2 (Homo sapiens) (UniProt P09038)
# Test: basic fibroblast growth factor binding to printed compounds – biochemical, small-molecule microarray, 635/667 nm fluorescence, primary screen (AID 1133)
# Conditions: FGF2, fluorescence 635/667, higher = more signal
# Fibroblast growth factor 2 (Homo sapiens), sequence (P09038 whole entry, looked up): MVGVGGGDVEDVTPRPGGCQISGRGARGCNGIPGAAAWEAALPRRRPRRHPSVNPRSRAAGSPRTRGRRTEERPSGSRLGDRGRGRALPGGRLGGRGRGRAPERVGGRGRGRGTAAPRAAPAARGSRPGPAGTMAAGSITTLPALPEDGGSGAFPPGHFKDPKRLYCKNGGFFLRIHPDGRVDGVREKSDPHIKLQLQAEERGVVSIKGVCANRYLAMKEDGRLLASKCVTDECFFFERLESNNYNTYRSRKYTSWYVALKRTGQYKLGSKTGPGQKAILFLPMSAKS
row,Structure (SMILES),composite z-score
1,O=C1[C@H]2[C@H]3[C@H](O)[C@H](O)CC(=NOC[C@@H](O)COCc4ccco4)[C@@H]3CC[C@H]2C(=O)N1C[C@@H]1CCCO1,1.34
2,CC(C)=NOC[C@@H](C)[C@H](OCc1ccccc1)C(C)C,-0.229
3,C=CC[C@@H]1C=C[C@H](ON=C(C)CCN2CCc3nc(-c4ccccc4)c(-c4ccccc4)cc3C2)[C@@H](CO)O1,0.362
4,CC(=O)OC[C@H]1OC(ON=CC[C@@H]2C=C[C@H](OC(C)=O)[C@@H](COC(C)=O)O2)[C@H](OC(C)=O)[C@@H](OC(C)=O)[C@@H]1OC(C)=O (some centres not stated),0.0994
5,CON=CC[C@@H]1C=C[C@H](OC(C)=O)[C@@H](COC(C)=O)O1,0.495
6,COC(=O)CC=C[C@@H](C)[C@@H](C=NO[C@@H]1O[C@H](COC(C)=O)[C@@H](OC(C)=O)[C@H](OC(C)=O)[C@H]1OC(C)=O)OC,-0.347
7,COC(=O)CC=C[C@@H](C)[C@@H](C=NO[C@H](C)c1cn([C@H](CO)Cc2ccccc2)nn1)NS(=O)(=O)c1ccc(C)cc1,0.0757
8,CCOC(=O)[C@H](CC(C)C)NC(=O)CCC1CC(OC(=O)NCc2cccc3ccccc23)CC2(CCCC(COC(=O)NCC3CCCCC3)O2)O1 (some centres not stated),0.594
9,COc1cccc([C@H]2Oc3ccc(OC)cc3C(=NO[C@H](C)c3cn([C@H](CO)Cc4ccccc4)nn3)[C@@H]2O)c1,0.185
10,CCOC(=O)[C@H](Cc1ccccc1)NC(=O)CCC1CC(OC(=O)NCCc2ccc(F)cc2)CC2(CCCC(COC(=O)NCCCN3CCCC3=O)O2)O1 (some centres not stated),0.37
11,COC(=O)[C@H](C)NC(=O)CCC1CC(OC(=O)NCCc2ccc(F)cc2)CC2(CCCC(COC(=O)NCCC(C)C)O2)O1 (some centres not stated),0.761
12,O=C1C=C[C@@H](O)[C@@H]2[C@@H]3C(=O)N(c4ccc(F)cc4F)C(=O)[C@@H]3CC[C@@H]12,0.602
13,CCOC(=O)[C@H](CC(C)C)NC(=O)CCC1CC(OC(=O)NCc2cccc3ccccc23)CC2(CCCC(COC(=O)NCCCN3CCCC3=O)O2)O1 (some centres not stated),0.737
14,CCOC(=O)[C@H](CC(C)C)NC(=O)CCC1CC(OC(=O)NCc2cccc3ccccc23)CC2(CCCC(COC(=O)NCCc3ccc(Cl)cc3)O2)O1 (some centres not stated),0.352
15,CO[C@H]1COC(=O)CC=C[C@@H](C)[C@H](NS(=O)(=O)c2ccc(C)cc2)COC(=O)CCC[C@@H]1C,0.579
16,CC(=O)OC[C@H]1O[C@@H](ON=C(C)CCN2CCCc3nc(C)c(C)cc32)[C@H](OC(C)=O)[C@@H](OC(C)=O)[C@@H]1OC(C)=O,0.664
17,CCOC(=O)CCN1C(=O)[C@H]2[C@H]3[C@H](O)[C@H](O)CC(=NNC(=O)OCc4ccccc4)[C@@H]3CC[C@H]2C1=O,0.55
18,CC=CC1=C(CO)C(=O)[C@@H]2O[C@@H]2C1=O,1.89
19,O=C1[C@H]2[C@H]3[C@H](O)[C@H](O)CC(=NOCc4ccccc4)[C@H]3CC[C@H]2C(=O)N1Cc1ccc2c(c1)OCO2,0.533

row,Structure (SMILES),composite z-score
1,COC(=O)CC=C[C@@H](C)[C@@H](C=NOCC[C@@H]1C=C[C@H](OC(C)=O)[C@@H](COC(C)=O)O1)OC,0.785
2,O=C(NN=C1C[C@@H](O)[C@@H](O)[C@@H]2[C@@H]3C(=O)N(Cc4ccccc4)C(=O)[C@@H]3CC[C@@H]12)OCc1ccccc1,0.242
3,CO[C@H]1COC(=O)CCC[C@@H](C)[C@H](OC)COC(=O)[C@@H]2CCCN2C(=O)CC=C[C@@H]1C,1.18
4,CCOC(=O)[C@H](CC(C)C)NC(=O)CCC1CC(OC(=O)NCc2ccc3c(c2)OCO3)CC2(CCCC(COC(=O)NCc3cccc(C(F)(F)F)c3)O2)O1 (some centres not stated),0.363
5,CC(C)CON=C1C[C@@H](O)[C@@H](O)[C@@H]2[C@@H]3C(=O)N(c4ccc(F)cc4F)C(=O)[C@@H]3CC[C@H]12,0.375
6,CO[C@@H]1COC(=O)CC=C[C@@H](C)[C@@H]2C=C[C@H](O)[C@@H](COC(=O)CC=C[C@H]1C)O2,1.3
7,CC(CCN1CCc2nc(-c3ccccc3)c(-c3ccccc3)cc2C1)=NOC[C@@H](O)COCc1ccco1,0.496
8,C[C@H]1CC[C@H]2C(=O)O[C@H](COc3ccc(C(C)(C)C)cc3)CN2[C@@H]1c1ccc(Br)cc1,-0.101
9,CCC1=NOC(CCC2CC(OC(=O)NCc3cccc4c3OCO4)CC3(CCCC(COC(=O)NCCc4ccccc4OC)O3)O2)C1 (configuration not stated),0.297
10,C=CC[C@@H]1C=C[C@H](ON=C2[C@H]3CCn4c(=O)n(-c5ccccc5)c(=O)n4[C@H]3[C@H](O)[C@@H]3O[C@H]23)[C@@H](CO)O1,0.095
11,O=C1[C@H]2[C@H]3[C@H](O)[C@H](O)CC(=NOCc4ccccc4)[C@@H]3CC[C@H]2C(=O)N1C[C@@H]1CCCO1,0.0592
12,CC(=O)OC[C@H]1O[C@H](C#Cc2ccccc2)C=C[C@@H]1OC(C)=O,0.271
13,CCOC(=O)[C@H](CC(C)C)NC(=O)CCC1CC(OC(=O)NCCc2ccc(F)cc2)CC2(CCCC(COC(=O)NCCOc3ccccc3)O2)O1 (some centres not stated),0.692
14,C#CCCCON=C1C[C@@H](O)[C@@H](O)[C@@H]2[C@@H]3C(=O)N(CC)C(=O)[C@@H]3CC[C@@H]12,0.672
15,CC(C)=CCCC(C)=CCON=C1C[C@@H](O)[C@@H](O)[C@@H]2[C@@H]3C(=O)N(c4cccc(Oc5ccccc5)c4)C(=O)[C@@H]3CC[C@@H]12,0.207
16,O=C1[C@H]2[C@H]3[C@H](O)[C@H](O)CC(=NOC[C@@H](O)COCc4ccco4)[C@H]3CC[C@H]2C(=O)N1C[C@@H]1CCCO1,1.61
17,CC(CCN1CCc2nc(-c3ccccc3)c(-c3ccccc3)cc2C1)=NOC[C@@H](O)[C@H]1O[C@@H]2OC(C)(C)O[C@@H]2[C@H]1O,0.409
18,CCOC(=O)[C@H](CC(C)C)NC(=O)CCC1CC(OC(=O)NCc2ccc3c(c2)OCO3)CC2(CCCC(COC(=O)NCCCN3CCCC3=O)O2)O1 (some centres not stated),1.12
